About 6,500 targets were measured; listed, in parts, are those with a hit and a random draw of the rest. About 2% of all pairs of compound and target were hits. Unmarked numbers belong to inactive results.
compound: COC(=O)C#Cc1ccccc1 [methyl 3-phenylpropiolate]; assay: log2 ratio of iodoacetamide-alkyne labeling of the cysteine site, DMSO over compound (competition); higher = stronger covalent engagement of the cysteine by the compound, active = 1 or more; details: 500 µM; treatment time 1 h; system: HEK293T cell lysate
In short: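 The log2 competition ratio per cysteine is defined as mean reporter intensity in control channels over mean reporter intensity in compound channels. Lysate from HEK293T cells (2 mg/mL) received electrophile (500 µM) or vehicle for 1 h at ambient temperature, followed by iodoacetamide alkyne for 1 h. Samples were clicked to sCIP-TMT reagents, pooled, trypsin-digested overnight at 37 °C, streptavidin-enriched, acid-eluted and run on Orbitrap Eclipse LC-MS/MS with FAIMS, with quantification in FragPipe. Three replicates with duplicate channels were used, and any cysteine quantified in only one replicate was excluded.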

UniProt Q9Y597, sequence (Q9Y597 whole entry): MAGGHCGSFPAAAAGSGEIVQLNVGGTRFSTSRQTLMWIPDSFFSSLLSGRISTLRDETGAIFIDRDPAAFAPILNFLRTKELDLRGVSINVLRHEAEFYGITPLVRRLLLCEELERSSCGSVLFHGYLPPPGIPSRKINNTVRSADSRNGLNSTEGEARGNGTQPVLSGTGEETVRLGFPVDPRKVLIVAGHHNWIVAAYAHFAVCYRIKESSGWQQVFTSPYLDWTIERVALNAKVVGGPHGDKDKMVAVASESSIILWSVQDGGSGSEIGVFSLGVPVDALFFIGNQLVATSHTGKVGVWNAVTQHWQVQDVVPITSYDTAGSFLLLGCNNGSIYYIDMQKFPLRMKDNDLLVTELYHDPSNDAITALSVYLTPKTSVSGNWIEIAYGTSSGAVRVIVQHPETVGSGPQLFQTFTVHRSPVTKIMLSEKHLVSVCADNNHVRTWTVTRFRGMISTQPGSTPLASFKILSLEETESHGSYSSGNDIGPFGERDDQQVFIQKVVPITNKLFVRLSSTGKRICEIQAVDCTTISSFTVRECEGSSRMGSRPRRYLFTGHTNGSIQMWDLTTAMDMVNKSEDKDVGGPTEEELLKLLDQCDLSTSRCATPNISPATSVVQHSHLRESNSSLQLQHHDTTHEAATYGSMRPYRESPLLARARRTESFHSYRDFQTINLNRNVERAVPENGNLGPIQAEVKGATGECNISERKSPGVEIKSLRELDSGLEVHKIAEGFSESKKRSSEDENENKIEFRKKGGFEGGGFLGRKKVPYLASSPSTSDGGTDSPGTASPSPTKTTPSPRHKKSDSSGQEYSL
UniProt Q9H4L7, sequence (Q9H4L7 whole entry, looked up): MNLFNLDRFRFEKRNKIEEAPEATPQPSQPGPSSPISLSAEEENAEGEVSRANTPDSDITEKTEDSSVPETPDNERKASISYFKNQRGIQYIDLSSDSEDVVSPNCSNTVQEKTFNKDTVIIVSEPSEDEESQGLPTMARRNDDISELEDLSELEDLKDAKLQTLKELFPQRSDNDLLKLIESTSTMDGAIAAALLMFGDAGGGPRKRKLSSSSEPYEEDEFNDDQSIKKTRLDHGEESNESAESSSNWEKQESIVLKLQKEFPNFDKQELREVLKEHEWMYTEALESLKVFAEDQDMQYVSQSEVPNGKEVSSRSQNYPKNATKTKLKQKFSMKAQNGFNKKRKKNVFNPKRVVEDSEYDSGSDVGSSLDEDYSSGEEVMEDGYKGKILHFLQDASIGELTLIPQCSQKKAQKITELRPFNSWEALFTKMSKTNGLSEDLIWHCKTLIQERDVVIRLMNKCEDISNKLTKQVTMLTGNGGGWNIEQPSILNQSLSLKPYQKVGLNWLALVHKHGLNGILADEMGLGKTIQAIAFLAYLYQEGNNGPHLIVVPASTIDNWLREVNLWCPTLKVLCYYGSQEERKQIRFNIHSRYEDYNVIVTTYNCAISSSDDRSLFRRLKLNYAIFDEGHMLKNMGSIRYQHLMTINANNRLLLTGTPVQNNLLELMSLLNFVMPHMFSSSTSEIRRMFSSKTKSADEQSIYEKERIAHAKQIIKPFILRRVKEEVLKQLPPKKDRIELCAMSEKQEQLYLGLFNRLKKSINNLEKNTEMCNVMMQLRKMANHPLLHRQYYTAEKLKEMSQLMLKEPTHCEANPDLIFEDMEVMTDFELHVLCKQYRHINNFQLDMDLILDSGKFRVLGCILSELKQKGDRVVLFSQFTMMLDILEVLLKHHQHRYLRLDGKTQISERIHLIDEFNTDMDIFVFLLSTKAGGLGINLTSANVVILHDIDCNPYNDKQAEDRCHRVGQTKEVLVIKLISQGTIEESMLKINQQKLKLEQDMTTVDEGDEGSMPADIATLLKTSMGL
UniProt Q9NVX7, sequence (Q9NVX7 whole entry, looked up): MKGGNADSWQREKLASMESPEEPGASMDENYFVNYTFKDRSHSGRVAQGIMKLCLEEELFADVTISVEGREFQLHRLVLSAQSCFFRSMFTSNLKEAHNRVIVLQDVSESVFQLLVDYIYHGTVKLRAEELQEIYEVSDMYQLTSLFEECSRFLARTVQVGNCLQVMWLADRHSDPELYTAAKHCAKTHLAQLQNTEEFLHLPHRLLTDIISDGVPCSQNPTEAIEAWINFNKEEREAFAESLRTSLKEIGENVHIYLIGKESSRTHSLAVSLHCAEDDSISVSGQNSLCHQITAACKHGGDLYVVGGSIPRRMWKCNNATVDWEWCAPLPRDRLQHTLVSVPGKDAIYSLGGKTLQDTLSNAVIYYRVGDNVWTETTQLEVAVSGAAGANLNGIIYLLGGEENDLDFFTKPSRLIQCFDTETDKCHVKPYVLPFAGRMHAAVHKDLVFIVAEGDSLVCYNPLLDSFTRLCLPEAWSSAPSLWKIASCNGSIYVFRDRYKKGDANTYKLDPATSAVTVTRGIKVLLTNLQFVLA
UniProt Q9C0B1, sequence (Q9C0B1 whole entry, looked up): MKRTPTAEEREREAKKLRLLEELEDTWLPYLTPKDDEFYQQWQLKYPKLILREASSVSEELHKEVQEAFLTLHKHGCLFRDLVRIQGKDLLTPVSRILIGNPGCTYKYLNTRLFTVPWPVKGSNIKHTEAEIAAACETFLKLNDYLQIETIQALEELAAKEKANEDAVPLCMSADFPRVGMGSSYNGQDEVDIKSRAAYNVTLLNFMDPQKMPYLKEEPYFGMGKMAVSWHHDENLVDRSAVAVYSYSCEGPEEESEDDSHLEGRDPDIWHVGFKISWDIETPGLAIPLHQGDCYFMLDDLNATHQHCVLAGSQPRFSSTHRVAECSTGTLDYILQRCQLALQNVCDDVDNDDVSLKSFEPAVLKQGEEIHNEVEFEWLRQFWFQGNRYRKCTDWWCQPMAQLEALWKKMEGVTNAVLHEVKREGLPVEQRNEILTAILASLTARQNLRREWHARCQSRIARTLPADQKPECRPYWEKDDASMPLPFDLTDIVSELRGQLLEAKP
UniProt Q9Y4C2, sequence (Q9Y4C2 whole entry, looked up): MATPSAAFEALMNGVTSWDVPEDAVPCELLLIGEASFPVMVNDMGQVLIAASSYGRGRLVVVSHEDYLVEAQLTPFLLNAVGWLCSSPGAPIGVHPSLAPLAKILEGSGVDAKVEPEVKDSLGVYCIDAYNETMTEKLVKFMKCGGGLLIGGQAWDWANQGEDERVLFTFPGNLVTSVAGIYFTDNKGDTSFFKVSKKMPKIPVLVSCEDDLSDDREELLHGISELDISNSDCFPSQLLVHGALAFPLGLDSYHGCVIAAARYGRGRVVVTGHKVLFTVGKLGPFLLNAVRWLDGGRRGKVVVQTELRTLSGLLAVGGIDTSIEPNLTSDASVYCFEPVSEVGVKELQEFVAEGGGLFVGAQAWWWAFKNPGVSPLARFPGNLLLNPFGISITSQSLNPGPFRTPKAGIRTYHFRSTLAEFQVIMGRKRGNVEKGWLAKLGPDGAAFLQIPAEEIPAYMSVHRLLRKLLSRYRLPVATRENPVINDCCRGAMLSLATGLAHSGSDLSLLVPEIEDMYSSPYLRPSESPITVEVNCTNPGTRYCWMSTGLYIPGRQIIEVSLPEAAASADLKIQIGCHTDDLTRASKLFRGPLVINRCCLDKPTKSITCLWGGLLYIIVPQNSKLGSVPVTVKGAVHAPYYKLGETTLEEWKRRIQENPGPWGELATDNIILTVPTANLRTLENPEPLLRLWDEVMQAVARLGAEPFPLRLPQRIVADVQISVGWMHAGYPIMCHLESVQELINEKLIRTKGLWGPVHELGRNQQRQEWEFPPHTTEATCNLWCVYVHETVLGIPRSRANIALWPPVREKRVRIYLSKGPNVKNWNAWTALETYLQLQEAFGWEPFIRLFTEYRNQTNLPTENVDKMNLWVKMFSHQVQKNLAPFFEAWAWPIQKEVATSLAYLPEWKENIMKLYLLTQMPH
UniProt Q9H6K4, sequence (Q9H6K4 whole entry): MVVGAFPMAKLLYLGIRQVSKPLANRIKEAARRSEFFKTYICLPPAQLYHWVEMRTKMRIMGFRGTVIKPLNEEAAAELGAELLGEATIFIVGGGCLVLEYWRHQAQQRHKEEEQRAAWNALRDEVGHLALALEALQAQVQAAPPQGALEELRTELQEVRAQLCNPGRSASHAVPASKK
UniProt Q9BVP2, sequence (Q9BVP2 whole entry, looked up): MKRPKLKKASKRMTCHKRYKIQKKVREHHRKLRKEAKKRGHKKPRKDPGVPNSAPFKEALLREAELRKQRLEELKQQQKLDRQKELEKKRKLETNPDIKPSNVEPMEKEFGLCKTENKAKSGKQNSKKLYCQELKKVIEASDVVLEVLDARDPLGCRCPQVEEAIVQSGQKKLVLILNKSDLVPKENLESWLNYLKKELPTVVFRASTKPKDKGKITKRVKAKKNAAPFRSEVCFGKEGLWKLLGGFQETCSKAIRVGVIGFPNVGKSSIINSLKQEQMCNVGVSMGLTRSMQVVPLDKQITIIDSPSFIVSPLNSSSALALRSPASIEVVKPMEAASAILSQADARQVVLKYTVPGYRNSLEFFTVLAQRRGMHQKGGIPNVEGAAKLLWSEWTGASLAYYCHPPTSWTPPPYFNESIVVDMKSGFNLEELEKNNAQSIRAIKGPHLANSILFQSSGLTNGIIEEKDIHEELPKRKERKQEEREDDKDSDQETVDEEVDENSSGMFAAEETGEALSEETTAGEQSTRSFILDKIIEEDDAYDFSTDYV

Row | Target | log2 ratio of iodoacetamide-alkyne labeling
1 | KBTBD4 C455 (UniProt Q9NVX7) | 0.248
2 | OPA3 C164 (UniProt Q9H6K4) | 0.331
3 | UniProt Q9NV64_C29 | 1.11 (active)
4 | KCTD3 C606 (UniProt Q9Y597) | 1.08 (active)
5 | SMC4 C190 (UniProt Q9NTJ3) | 0.109
6 | FTO C326 (UniProt Q9C0B1) | 0.0865
7 | SMARCAD1 C772 (UniProt Q9H4L7) | 1 (active)
8 | TCAF1 C488 (UniProt Q9Y4C2) | 0.36
9 | TLN1 C2161 (UniProt Q9Y490) | -0.0698
10 | GPHN C419 (UniProt Q9NQX3) | 0.38
11 | UniProt Q9NSY1_C912 | 0.827
12 | GNL3 C234 (UniProt Q9BVP2) | 0.259
13 | FAM120A C279 (UniProt Q9NZB2) | -0.00137
14 | SETD2 C958 (UniProt Q9BYW2) | 1.02 (active)
15 | UniProt Q9C0E8_C149 | 0.125
16 | UniProt Q9NPA3_C62 | 0.293

Reference: the supplement of paper PMC11006884
